# ChEMBL document CHEMBL1961873, “Compounds: GSK PKIS; Assays: Nanosyn kinase panel” (2012)
# What was measured:
# [1] = molecular target: Calcium/calmodulin-dependent protein kinase type II subunit alpha (Homo sapiens) (UniProt Q9UQM7); conditions: at 1 µM;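 note: reported value is a mean percent inhibition of CAMK2A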
# [2] = molecular target: Calcium/calmodulin-dependent protein kinase type II subunit delta (Homo sapiens) (UniProt Q13557); conditions: at 0.1 µM
# [3] = molecular target: Calcium/calmodulin-dependent protein kinase type II subunit delta (Homo sapiens) (UniProt Q13557); conditions: at 1 µM
# [4] = molecular target: T1, Calcium/calmodulin-dependent protein kinase type IV (Homo sapiens) (UniProt Q16566); conditions: at 0.1 µM
# T1 sequence (whole entry): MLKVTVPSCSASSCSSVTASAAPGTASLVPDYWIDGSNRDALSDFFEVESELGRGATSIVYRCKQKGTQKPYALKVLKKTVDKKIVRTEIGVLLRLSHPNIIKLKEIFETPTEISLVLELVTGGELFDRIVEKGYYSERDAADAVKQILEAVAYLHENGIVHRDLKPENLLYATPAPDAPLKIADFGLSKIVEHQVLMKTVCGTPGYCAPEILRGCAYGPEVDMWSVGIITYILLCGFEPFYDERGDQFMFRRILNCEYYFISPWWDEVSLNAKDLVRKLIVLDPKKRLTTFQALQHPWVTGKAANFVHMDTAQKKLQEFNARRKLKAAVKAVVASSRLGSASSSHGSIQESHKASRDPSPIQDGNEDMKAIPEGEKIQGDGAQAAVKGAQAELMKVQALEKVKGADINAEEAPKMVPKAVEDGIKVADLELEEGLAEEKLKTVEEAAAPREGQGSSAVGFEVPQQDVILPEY
# [5] = molecular target: T1, Calcium/calmodulin-dependent protein kinase type IV (Homo sapiens); conditions: at 1 µM
# [6] = molecular target: T2, Serine/threonine-protein kinase Chk1 (Homo sapiens) (UniProt O14757); conditions: at 0.1 µM
# T2 sequence (whole entry): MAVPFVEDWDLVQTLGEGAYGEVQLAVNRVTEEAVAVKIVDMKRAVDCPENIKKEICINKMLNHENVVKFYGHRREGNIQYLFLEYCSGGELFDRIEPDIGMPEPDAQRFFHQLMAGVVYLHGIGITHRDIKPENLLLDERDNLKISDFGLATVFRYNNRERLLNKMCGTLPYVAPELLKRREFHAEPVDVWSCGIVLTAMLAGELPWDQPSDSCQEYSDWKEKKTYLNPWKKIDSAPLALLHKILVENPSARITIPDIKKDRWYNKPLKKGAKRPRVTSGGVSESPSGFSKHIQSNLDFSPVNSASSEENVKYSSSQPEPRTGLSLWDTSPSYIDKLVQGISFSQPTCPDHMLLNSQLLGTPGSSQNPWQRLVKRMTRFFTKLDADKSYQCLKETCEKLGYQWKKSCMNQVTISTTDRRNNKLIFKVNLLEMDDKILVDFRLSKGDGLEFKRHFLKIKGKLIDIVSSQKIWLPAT
# [7] = molecular target: T2, Serine/threonine-protein kinase Chk1 (Homo sapiens); conditions: at 1 µM
# [8] = molecular target: Serine/threonine-protein kinase Chk2 (Homo sapiens) (UniProt O96017); conditions: at 0.1 µM
# [9] = molecular target: Serine/threonine-protein kinase Chk2 (Homo sapiens) (UniProt O96017); conditions: at 1 µM
# [10] = molecular target: Death-associated protein kinase 1 (Homo sapiens) (UniProt P53355); conditions: at 0.1 µM
# [11] = molecular target: Death-associated protein kinase 1 (Homo sapiens) (UniProt P53355); conditions: at 1 µM
# [12] = molecular target: T3, Serine/threonine-protein kinase DCLK2 (Homo sapiens) (UniProt Q8N568); conditions: at 0.1 µM
# T3 sequence (whole entry): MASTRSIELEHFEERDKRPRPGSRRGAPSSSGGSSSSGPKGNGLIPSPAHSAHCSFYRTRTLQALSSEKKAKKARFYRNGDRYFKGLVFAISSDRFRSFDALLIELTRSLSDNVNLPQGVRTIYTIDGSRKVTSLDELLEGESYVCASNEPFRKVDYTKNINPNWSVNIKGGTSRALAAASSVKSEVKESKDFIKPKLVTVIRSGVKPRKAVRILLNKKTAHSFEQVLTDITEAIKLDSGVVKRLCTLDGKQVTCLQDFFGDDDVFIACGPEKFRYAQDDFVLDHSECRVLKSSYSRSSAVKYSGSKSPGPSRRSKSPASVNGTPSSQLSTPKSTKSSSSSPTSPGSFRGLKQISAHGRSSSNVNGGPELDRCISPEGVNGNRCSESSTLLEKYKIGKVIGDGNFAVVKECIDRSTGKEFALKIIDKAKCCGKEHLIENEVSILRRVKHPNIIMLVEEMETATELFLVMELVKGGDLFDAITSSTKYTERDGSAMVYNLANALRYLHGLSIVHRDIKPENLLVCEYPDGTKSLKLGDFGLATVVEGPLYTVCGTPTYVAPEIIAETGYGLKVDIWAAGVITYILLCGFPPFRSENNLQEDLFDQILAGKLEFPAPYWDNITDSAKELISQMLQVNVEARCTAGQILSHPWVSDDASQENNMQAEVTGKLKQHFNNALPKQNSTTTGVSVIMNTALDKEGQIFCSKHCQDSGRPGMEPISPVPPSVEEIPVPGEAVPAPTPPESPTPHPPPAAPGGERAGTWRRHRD
# [13] = molecular target: T3, Serine/threonine-protein kinase DCLK2 (Homo sapiens); conditions: at 1 µM
# [14] = molecular target: MAP kinase-activated protein kinase 2 (Homo sapiens) (UniProt P49137); conditions: at 0.1 µM
# [15] = molecular target: MAP kinase-activated protein kinase 2 (Homo sapiens) (UniProt P49137); conditions: at 1 µM
# [16] = molecular target: MAP kinase-activated protein kinase 3 (Homo sapiens) (UniProt Q16644); conditions: at 0.1 µM
# [17] = molecular target: MAP kinase-activated protein kinase 3 (Homo sapiens) (UniProt Q16644); conditions: at 1 µM
# [18] = molecular target: Serine/threonine-protein kinase MARK1 (Homo sapiens) (UniProt Q9P0L2); conditions: at 0.1 µM
# [19] = molecular target: Serine/threonine-protein kinase MARK1 (Homo sapiens) (UniProt Q9P0L2); conditions: at 1 µM
# [20] = molecular target: MAP/microtubule affinity-regulating kinase 3 (Homo sapiens) (UniProt P27448); conditions: at 0.1 µM;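 note: mean percent inhibition of MARK3 kinase activity, measured within the GSK PKIS screening panel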
# Sequence of MAP/microtubule affinity-regulating kinase 3 (Homo sapiens) (P27448 whole entry, looked up): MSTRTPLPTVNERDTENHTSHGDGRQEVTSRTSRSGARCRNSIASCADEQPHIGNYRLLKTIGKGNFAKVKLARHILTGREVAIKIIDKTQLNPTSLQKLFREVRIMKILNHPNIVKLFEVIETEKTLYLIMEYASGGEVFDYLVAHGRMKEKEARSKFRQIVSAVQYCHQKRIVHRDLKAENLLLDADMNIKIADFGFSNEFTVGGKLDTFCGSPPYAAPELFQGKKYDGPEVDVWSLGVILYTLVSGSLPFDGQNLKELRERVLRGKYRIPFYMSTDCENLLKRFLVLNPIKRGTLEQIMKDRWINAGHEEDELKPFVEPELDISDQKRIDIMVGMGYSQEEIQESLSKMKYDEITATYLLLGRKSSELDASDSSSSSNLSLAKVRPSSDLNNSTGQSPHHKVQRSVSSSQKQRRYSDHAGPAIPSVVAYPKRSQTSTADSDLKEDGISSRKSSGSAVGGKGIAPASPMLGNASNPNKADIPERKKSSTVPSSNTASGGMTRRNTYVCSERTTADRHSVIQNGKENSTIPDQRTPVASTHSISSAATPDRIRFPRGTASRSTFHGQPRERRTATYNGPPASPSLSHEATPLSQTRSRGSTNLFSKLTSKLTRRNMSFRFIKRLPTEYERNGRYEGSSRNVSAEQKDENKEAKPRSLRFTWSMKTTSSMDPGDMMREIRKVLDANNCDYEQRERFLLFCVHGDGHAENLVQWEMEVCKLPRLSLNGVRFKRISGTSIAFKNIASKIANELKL
# Sequence of Death-associated protein kinase 1 (Homo sapiens) (P53355 whole entry, looked up): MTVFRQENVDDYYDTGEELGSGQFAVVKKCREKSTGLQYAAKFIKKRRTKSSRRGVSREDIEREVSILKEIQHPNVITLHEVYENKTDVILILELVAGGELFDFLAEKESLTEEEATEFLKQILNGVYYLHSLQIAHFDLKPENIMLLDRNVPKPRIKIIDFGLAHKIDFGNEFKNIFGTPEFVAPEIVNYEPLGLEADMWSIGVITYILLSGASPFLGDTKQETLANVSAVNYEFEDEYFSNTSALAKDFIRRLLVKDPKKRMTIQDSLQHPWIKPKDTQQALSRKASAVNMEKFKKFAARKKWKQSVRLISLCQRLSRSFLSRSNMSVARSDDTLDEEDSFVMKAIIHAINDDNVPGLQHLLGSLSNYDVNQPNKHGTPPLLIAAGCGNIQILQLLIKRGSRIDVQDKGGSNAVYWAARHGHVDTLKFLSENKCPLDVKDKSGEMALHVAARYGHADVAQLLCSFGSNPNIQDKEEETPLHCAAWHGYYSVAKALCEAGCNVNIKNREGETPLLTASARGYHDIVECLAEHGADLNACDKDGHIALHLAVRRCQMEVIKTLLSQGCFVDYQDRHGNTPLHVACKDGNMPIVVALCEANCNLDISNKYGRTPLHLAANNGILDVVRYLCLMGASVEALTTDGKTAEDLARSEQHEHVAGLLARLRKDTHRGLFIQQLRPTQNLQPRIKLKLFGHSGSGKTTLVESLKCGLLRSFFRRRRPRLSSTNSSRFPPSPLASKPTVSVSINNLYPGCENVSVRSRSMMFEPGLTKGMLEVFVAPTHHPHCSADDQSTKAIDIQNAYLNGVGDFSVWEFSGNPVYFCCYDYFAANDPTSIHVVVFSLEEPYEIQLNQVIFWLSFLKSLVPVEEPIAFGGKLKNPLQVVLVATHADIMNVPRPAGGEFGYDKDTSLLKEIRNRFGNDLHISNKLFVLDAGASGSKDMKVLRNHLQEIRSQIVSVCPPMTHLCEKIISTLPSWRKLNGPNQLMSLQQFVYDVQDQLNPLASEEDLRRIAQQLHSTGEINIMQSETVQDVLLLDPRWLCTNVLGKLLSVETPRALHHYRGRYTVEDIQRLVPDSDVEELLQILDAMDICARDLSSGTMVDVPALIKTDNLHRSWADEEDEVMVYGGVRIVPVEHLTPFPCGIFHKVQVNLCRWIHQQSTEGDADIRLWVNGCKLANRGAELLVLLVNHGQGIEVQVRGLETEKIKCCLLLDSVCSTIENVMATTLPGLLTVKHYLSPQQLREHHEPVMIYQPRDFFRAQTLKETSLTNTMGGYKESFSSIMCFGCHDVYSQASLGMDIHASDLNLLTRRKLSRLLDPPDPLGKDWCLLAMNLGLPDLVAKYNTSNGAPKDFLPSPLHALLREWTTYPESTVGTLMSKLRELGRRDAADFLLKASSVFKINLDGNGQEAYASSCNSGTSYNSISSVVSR
# Sequence of Serine/threonine-protein kinase Chk2 (Homo sapiens) (O96017 whole entry): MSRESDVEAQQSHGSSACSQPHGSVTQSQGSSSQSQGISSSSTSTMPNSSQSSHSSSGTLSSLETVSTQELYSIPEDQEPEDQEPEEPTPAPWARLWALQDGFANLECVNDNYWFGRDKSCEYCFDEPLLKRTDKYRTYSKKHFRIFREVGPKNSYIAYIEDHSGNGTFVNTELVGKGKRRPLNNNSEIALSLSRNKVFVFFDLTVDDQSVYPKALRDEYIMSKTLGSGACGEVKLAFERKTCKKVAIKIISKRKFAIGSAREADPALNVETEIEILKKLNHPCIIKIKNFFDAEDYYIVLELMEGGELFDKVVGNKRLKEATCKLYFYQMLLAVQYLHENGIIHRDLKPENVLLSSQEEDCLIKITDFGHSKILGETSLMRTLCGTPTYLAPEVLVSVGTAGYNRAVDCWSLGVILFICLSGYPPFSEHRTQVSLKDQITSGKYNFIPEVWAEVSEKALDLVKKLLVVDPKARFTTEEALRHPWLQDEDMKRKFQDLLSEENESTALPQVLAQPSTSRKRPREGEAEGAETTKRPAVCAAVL
# Sequence of Calcium/calmodulin-dependent protein kinase type II subunit delta (Homo sapiens) (Q13557 whole entry): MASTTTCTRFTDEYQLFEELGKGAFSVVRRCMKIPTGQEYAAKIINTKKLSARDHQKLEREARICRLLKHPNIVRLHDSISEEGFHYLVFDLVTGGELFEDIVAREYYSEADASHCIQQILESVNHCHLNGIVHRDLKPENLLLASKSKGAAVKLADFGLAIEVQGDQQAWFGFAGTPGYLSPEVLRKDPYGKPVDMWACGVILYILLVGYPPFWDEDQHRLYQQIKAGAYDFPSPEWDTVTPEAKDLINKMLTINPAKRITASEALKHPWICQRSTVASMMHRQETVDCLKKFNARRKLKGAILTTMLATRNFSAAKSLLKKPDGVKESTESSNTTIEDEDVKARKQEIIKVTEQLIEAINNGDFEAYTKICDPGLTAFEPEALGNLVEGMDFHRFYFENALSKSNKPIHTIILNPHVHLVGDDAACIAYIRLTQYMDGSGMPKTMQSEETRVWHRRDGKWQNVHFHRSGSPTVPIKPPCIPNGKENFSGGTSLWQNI
# Sequence of Calcium/calmodulin-dependent protein kinase type II subunit alpha (Homo sapiens) (Q9UQM7 whole entry): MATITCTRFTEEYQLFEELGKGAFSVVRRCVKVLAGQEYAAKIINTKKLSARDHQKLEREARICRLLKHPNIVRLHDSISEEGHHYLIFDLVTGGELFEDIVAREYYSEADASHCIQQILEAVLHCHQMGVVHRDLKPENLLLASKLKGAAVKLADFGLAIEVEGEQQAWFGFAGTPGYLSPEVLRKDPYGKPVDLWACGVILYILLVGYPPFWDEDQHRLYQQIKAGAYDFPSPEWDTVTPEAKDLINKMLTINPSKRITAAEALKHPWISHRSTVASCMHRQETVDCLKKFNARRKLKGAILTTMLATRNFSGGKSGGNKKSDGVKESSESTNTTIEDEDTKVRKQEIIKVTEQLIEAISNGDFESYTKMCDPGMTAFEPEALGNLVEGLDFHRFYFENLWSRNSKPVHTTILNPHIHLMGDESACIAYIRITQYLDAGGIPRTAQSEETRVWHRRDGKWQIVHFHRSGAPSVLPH
# Sequence of MAP kinase-activated protein kinase 3 (Homo sapiens) (Q16644 whole entry, looked up): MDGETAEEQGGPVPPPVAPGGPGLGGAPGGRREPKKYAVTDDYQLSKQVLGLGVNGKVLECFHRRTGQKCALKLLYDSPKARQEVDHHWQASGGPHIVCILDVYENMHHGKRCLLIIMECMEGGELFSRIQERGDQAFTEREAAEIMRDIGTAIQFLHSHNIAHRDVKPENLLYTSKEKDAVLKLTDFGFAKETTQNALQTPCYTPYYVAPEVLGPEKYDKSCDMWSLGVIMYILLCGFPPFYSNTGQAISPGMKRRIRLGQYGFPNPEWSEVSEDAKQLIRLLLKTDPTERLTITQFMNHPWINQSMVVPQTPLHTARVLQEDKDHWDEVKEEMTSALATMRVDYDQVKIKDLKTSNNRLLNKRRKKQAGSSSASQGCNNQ
# Sequence of MAP kinase-activated protein kinase 2 (Homo sapiens) (P49137 whole entry, looked up): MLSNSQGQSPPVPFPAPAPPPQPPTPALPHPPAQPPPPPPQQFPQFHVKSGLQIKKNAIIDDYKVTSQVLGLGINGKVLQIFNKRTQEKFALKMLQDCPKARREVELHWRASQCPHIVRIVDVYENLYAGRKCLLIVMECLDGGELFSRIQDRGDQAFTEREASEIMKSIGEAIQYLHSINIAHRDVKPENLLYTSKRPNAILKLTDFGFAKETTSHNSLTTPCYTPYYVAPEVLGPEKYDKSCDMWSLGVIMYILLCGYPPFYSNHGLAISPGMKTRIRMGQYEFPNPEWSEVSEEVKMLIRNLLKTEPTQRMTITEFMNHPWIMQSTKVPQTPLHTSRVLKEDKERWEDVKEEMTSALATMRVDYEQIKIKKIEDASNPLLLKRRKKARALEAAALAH
Structure (SMILES),inhibition [1],inhibition [2],inhibition [3],inhibition [4],inhibition [5],inhibition [6],inhibition [7],inhibition [8],inhibition [9],inhibition [10],inhibition [11],inhibition [12],inhibition [13],inhibition [14],inhibition [15],inhibition [16],inhibition [17],inhibition [18],inhibition [19],inhibition [20]
COc1ccc(-c2coc3ncnc(N)c23)cc1,3.94%,3.92%,5.31%,1.63%,1.94%,9.42%,12.4%,7.79%,8.17%,10.8%,12.9%,0.87%,-0.02%,3.78%,4.6%,10.7%,11.6%,4.41%,3.73%,5.6%
CC1=C(C(=O)Nc2ccc3[nH]ncc3c2)C(c2ccc3ccccc3c2)CC(=O)N1 (centres undefined),0.99%,0.33%,3.19%,1.12%,0.1%,0.95%,3.91%,1.29%,4.21%,0.55%,0.51%,0.76%,-1.57%,0.66%,0.45%,0.74%,2.13%,1.86%,3.48%,0.58%
CC1=C(C(=O)Nc2ccc3[nH]ncc3c2)C(c2ccc(F)cc2)NC(=O)N1 (centres undefined),0.1%,1.48%,1.35%,0.3%,-0.21%,0.87%,4.3%,1.2%,2.29%,1.6%,1.59%,1.36%,-0.03%,1.48%,1.87%,1.46%,1.05%,2.81%,9.5%,0.23%
COc1ccc2cc(-c3c(-c4ccncc4)nc(-c4ccc([S+](C)[O-])cc4)n3C)ccc2c1 (centres undefined),3.37%,2.81%,3.06%,0.45%,1.25%,3.28%,4.03%,2.27%,2.52%,3.27%,4.63%,0.5%,5.77%,1%,0.92%,2.16%,2.35%,3.1%,3.73%,2.34%
CS(=O)(=O)CCN(CC#N)Cc1ccc(-c2ccc3ncnc(Nc4ccc(OCc5cccc(F)c5)c(Cl)c4)c3c2)o1,-2.02%,1.25%,2.48%,-2.98%,-0.45%,0.28%,2.55%,0.67%,1.7%,-0.47%,-1.52%,-4.32%,-2.59%,0.26%,0.64%,0.54%,-0.02%,0.76%,-0.29%,–
O=C1NC(=O)C(c2cccc(Cl)c2)=C1Nc1ccc(O)c(Cl)c1,6.43%,3.12%,12%,1.98%,4.94%,1.7%,4.63%,0.16%,2.07%,1.29%,2.13%,-0.44%,-0.92%,0.03%,0.04%,-0.58%,1.59%,2.1%,15.6%,5.22%
O=C(Nc1n[nH]c2nc(-c3ccco3)c(Br)cc12)C1CC1,2.92%,3.12%,4.6%,1.47%,2.02%,3.44%,4.35%,2.64%,2.71%,3.14%,4.49%,-0.15%,1.73%,1.86%,1.26%,2.91%,3.6%,2.45%,2.7%,4.8%
COc1cc2ncn(-c3cc(OCc4ccccc4C(F)(F)F)c(C(N)=O)s3)c2cc1OC,-0.1%,3.23%,7.03%,-2.38%,-1.47%,2.54%,3.46%,3.3%,5.56%,4.32%,-4.22%,-2.49%,-0.6%,2.27%,1.47%,4.71%,4.41%,4.83%,22.1%,5.55%
COc1cc(C=NNc2ncnc3c2cnn3-c2ccccc2)ccc1O,5.31%,3.65%,12.4%,-0.28%,-1.35%,-2.23%,-2.87%,-3.59%,-0.98%,-5.64%,-5.67%,1.34%,-4.27%,-1.87%,-2.21%,-3.81%,-2.84%,2.3%,8.38%,3.21%
COc1ccc(COc2ccc(Cc3cnc(N)nc3N)cc2OC)cc1,5.8%,2.39%,2.5%,1.77%,3.54%,5.47%,7.23%,5.87%,4.77%,8.9%,9.42%,0.28%,8.82%,2.95%,3.22%,6.15%,7.43%,2.6%,0.09%,4.54%
COc1cccc(-n2ncc3c(N/N=C/c4cccc(F)c4)ncnc32)c1,2.7%,2.52%,16.1%,0.94%,1.12%,1.95%,3.28%,1.45%,1.6%,-0.52%,-1.39%,-4.3%,1.59%,-0.12%,0.02%,1.02%,0.04%,2.19%,6.35%,0.17%
N#Cc1c(NC(=O)c2cccc3ccccc23)sc2c1CCCC2,1.93%,2.34%,4.57%,2.05%,1.58%,7.17%,10.4%,6.18%,6.56%,8.89%,9.29%,0.23%,0.08%,4.07%,3.83%,8.24%,8.43%,3.26%,3.28%,2.5%
O=C1NC(=O)C(c2ccc(Cl)cc2)=C1Nc1ccc(Cl)c(C(=O)O)c1,-3.46%,-2.31%,1.44%,0.68%,0.51%,-0.04%,-1.22%,-2%,-1.93%,-1.53%,-1.43%,-1.2%,-0.41%,-1.23%,-1.83%,-0.48%,-1%,-0.68%,-0.26%,-0.12%
